In PubChem BioAssay (NCI):
This is part of a sample that, as a whole, favours compounds with a hit. Of some 83,000 tested, about 20% had one in any assay.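 Step 1: grow cells in 96-well plates. Step 2: add test compound at a single concentration. Step 3: incubate 48 h. Step 4: record percent growth.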 Unmarked numbers belong to inactive results. Activity calls are given as the source filed them. The calls were made as follows: active = growth percent below 10; inactive = the rest.

How the values were obtained:
Assay in all cases: NCI-60 one-dose screen, 48 h (100 = growth as untreated, 0 = no growth, -100 = all killed)
Conditions in all cases: 10 µM unless noted
[1] = tested on: NCI-H23 lung
[2] = tested on: NCI-H226 lung
[3] = tested on: NCI-H322M lung
[4] = tested on: HOP-62 NSCLC
[5] = tested on: NCI-H460 lung
[6] = tested on: HOP-92 NSCLC
[7] = tested on: NCI-H522 lung
[8] = tested on: A549/ATCC NSCLC
[9] = tested on: 786-0 renal
[10] = tested on: COLO 205 colon

Structure (SMILES) | growth [1] | growth [2] | growth [3] | growth [4] | growth [5] | growth [6] | growth [7] | growth [8] | growth [9] | growth [10]
C=CCNc1ccc2c3c(cccc13)C(=O)N(N1C(=O)c3cccc4cccc(c34)C1=O)C2=O | 91.9% | 93.9% | 102% | 96.3% | 102% | 98.7% | 93.9% | 98.2% | 104% | 117%
O=C(Nc1ccc(Cl)cc1F)c1cc(Cl)ccc1O | -20% (active) | -9.16% (active) | -11.1% (active) | 7.55% (active) | -5.39% (active) | -21.7% (active) | -3.15% (active) | 7.91% (active) | -0.322% (active) | 22.2%
Cc1ccc(/C=N\NC(=O)c2[nH]c3ccc(F)cc3c2-c2ccccc2)cc1 | 38% | 46.4% | 57.7% | 42.3% | 3.26% (active) | 4.75% (active) | -42.3% (active) | 23% | 35.1% | -78.8% (active)
CCN1C(=O)N(CC)C2Nn3c(s/c(=C4\C(=O)N(CC(C)C)c5ccccc54)c3=O)=NC21 (stereo not given) | 43% | 84.1% | 64.9% | 55.2% | 24.5% | 81.2% | 15.9% | 44.6% | 35.3% | 4.64% (active)
CCOC(=O)c1cnn2c3ccccc3n(S(=O)(=O)c3ccc(OC)cc3)c12 | 28.2% | 19.9% | 53.7% | 35% | 18.4% | 59.9% | 20.6% | 28.5% | 40.5% | -19.4% (active)
CCOC(=O)Nc1ccc(C(=O)/C=C/c2ccccc2)cc1 | 95% | 79.2% | 100% | 90.2% | 91.3% | 70.2% | 106% | 54.4% | 87.1% | 127%
COc1ccc(C(=O)/C=C/c2sc(Cl)nc2Cl)cc1 | 8.44% (active) | 40.7% | 93.1% | 68.3% | 29.5% | 32.8% | 19.1% | 78.1% | 18.5% | 1.55% (active)
COc1ccc(C(=O)N=Nc2c(O)n(C)c3ccccc23)cc1 | 85.3% | 91.1% | 94.4% | 97.6% | 94% | 86.1% | 91.5% | 105% | 106% | 106%
O=[N+]([O-])c1ccccc1NCSc1ccc(Cl)cc1 | 91.2% | 91% | 98.1% | 124% | 95.8% | 78.3% | 90.7% | 91.3% | 87.6% | 116%
N#Cc1ccc(NC(=O)c2sc3nc4c(cc3c2N)C(=O)CCC4)cc1 | 106% | 93.7% | 103% | 101% | 85.9% | 95.6% | 103% | 92.5% | 97.8% | 109%
CCOC(=O)NCCc1ccccc1 | 101% | 107% | 93.2% | 99.7% | 112% | 82% | 98.1% | 89.6% | 112% | 112%
O=c1c2cc(F)ccc2sc2c(N3CCNCC3)nc3ccc(F)cc3c12 | 61.3% | 83.8% | 55.4% | 57.5% | -88.4% (active) | 7.38% (active) | 8.28% (active) | 13.2% | 60.5% | -51.9% (active)
CCCCOc1nc2ccc(OC)cc2cc1-c1cc(-c2ccc(Cl)cc2)nc(-c2ccc(Cl)cc2)c1 | 102% | 103% | 99.7% | 110% | 107% | 97.6% | 98.7% | 99.3% | 112% | 112%
COc1cc(C2CC(c3cccc(Br)c3)=NN2C(C)=O)cc(OC)c1OC (stereo not given) | 24.8% | 28% | 33% | 43.7% | 9.31% (active) | 78.3% | -13.8% (active) | 29.1% | 40.7% | 2.52% (active)
CC(=O)c1ccc(Nc2nc(C(C)=O)c(C)s2)cc1 | 96% | 66.2% | 82% | 95.4% | 97.8% | 102% | 87.9% | 95.5% | 95.8% | 109%
COc1cc(CNS(=O)(=O)c2ccc(C)cc2)ccc1OCc1cn(-c2ccccc2)nn1 | 83% | 81.5% | 92.8% | 97% | 97.1% | 68.4% | 76.5% | 90.7% | 95.2% | 108%
COc1ccc(C2C(N)=NNC2c2cccc(O)c2)cc1 (stereo not given) | 90.2% | 84% | 90.6% | 90.2% | 115% | 88.3% | 89.2% | 99.8% | 108% | 125%
CNc1ccc(Nc2cccc(C)c2)c2c1C(=O)c1ccccc1C2=O | 89.9% | 93.1% | 82.1% | 102% | 87.6% | 28.9% | 75.9% | 97.7% | 100% | 105%
COc1c(N2CC3CCCN(C(C)=O)C3C2)c(F)cc2c(=O)c(C(=O)N[C@H]3C(O)[C@@H](O)C(CO)O[C@H]3O)cn(C3CC3)c12 (stereo not given in full) | 105% | 108% | 106% | 103% | 108% | 103% | 94.9% | 103% | 101% | 110%
COc1cc(Nc2nc(NCCN)nc3cc[nH]c(=O)c23)cc(OC)c1 | 65.1% | 93.7% | 83% | 97.8% | 96.9% | 59.5% | 72.9% | 90.5% | 86.9% | 55.3%
COc1ccc(NC2=C(Br)C(=O)C(C)=C(C)C2=O)cc1 | 79.7% | 75.5% | 89.9% | 84.2% | 99.9% | -73.6% (active) | 87.6% | 99.5% | 103% | 115%
COc1cccc(-c2nc(-c3ccc(NC(=O)c4ccccc4)cc3)[nH]c2-c2ccnc(Br)c2)c1 | 27.9% | 47% | 41.2% | 4.28% (active) | 19.1% | 50.2% | 16.2% | 39.3% | -10.4% (active) | 16.7%
COc1ccc(N)c(N)c1 | 96.4% | 113% | 95.4% | 105% | 105% | 92.5% | 81.4% | 98.1% | 102% | 105%
Cc1ccc2c(-c3cc(-c4ccccc4)nc(N)c3C#N)cc(=O)oc2c1 | 102% | 95.9% | 96.6% | 88.3% | 101% | 92.3% | 68.1% | 92% | 92.2% | 108%
O=C1CN(CCN2CC(=O)N(Cc3ccccc3)C(=O)C2)CC(=O)N1Cc1ccccc1 | 97.7% | 107% | 104% | 91.2% | 100% | 85% | 98.8% | 102% | 110% | 109%
CNCCCC12CCC(c3ccccc31)c1ccccc12 | 92.1% | 107% | 92% | 82.9% | 97.3% | 48.5% | 88.8% | 90.1% | 65.7% | 7.78% (active)
N/C(=N\c1nc2ccccc2s1)NC(=O)Nc1cccc2ccccc12 | 29.6% | 66.8% | 41.8% | 34.5% | 10.7% | 48.4% | 5.26% (active) | 27.7% | 34.5% | 3.54% (active)
COc1cc(C)c(Cc2cnc(N)nc2N)cc1OC | 101% | 93.9% | 103% | 97.1% | 111% | 88.9% | 95.9% | 103% | 103% | 117%
